# The list is not random: actives were taken first. Their share in the collection is about 3.5%.
# GPR151 ag – activators of human GPR151, primary screen, cell-based, PathHunter beta-arrestin, luminescence | G-protein coupled receptor 151 (Homo sapiens), Q8TDV0 | PathHunter beta-arrestin GPR151 cells | activation, % at 11.2 µM | 650,000 compounds, 1% hits | AID 1508602, 2020; in the data active = activation above about 4.9%
# Target sequence (Q8TDV0 whole entry, looked up): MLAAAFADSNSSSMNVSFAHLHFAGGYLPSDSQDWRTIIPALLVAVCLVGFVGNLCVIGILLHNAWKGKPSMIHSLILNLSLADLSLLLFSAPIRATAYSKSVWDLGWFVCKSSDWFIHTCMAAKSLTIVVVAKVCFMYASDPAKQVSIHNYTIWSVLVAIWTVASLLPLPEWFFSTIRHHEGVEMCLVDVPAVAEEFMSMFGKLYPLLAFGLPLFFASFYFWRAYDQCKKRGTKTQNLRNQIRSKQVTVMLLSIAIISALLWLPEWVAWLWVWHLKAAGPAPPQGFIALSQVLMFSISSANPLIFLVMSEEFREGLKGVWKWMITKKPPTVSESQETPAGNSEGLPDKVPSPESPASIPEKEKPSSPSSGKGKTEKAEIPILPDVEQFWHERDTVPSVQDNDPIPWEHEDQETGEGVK
# MITF inh – MITF inhibitors, primary screen, biochemical, AlphaScreen, human; Microphthalmia-associated transcription factor (Homo sapiens), O75030; AlphaScreen MITF homodimerization, bead proximity signal; inhibition, % at 2.6 µM; 650,000 compounds, 0.91% hits; AID 1259374, 2018; in the data active = inhibition above about 50%
# FBW7 act – FBW7 E3 ligase activators, primary screen, biochemical, AlphaScreen, human; F-box/WD repeat-containing protein 7 (Homo sapiens), Q969H0; AlphaScreen FBW7–phospho-cyclin E peptide binding, activator screen; normalized activity (activation), % at 26.1 µM; 650,000 compounds, 0.13% hits; AID 1259310, 2017; in the data active = normalized activity above about 1.9%;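 note: purified mutant Fbw7 with reduced substrate affinity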
# TEAD-YAP inh – TEAD-YAP interaction inhibition, primary screen, TEAD-YAP interaction inhibitor project, luminescence, HEK-TIYL cells; TEAD-Gal4/YAP UAS-luciferase luminescence; inhibition, % at 9.12 µM; 640,000 compounds, 1.4% hits; AID 1259422, 2018; in the data active = inhibition above about 32%
# A number is an active result; – = inactive.
SMILES,GPR151 ag,MITF inh,FBW7 act,TEAD-YAP inh
Cc1ccc2oc(-c3cc(N)ccc3Cl)nc2c1,–,–,–,–
COc1ccc2c(c1)OC(C)CN(C(=O)C1CC(=O)N(Cc3cccnc3)C1)C2 (stereo not given),–,–,–,–
O=C1OCC2=C1C(c1ccc(F)cc1)c1cc3c(cc1N2)OCCO3 (stereo not given),–,–,–,52.6
COc1cc2nc(Oc3ccccc3)nc(NCc3cccc(C(F)(F)F)c3)c2cc1OC,–,–,–,47
CCc1ccc(OCC(=O)Nc2nccs2)c(Br)c1,–,–,–,95.0
COc1ccccc1N1CCN(C(=O)c2c(-c3ccccc3)noc2C)CC1,–,–,–,44
Cc1ccc(-c2nn(CCC(=O)N3CCN(C)CC3)c(=O)c3ccccc23)cc1,–,–,–,–
Cc1cc(Br)ccc1NC(=O)Cn1cc([N+](=O)[O-])cn1,–,–,–,–
CCc1ccc(-c2nc3cc(N)ccc3o2)cc1,–,–,–,65
CCN1CCN(CC(=O)c2cc(C)n(-c3ccccc3F)c2C)CC1,–,62,–,–
CCN1CCN(c2ncc(C(=O)N3CCCC3)c3ccccc23)CC1,–,–,–,–
N#CC1=C(SCC(=O)Nc2ccccc2)NC(=O)CC1c1ccccc1 (stereo not given),–,–,–,32
COc1ccc2c(c1)c(-c1csc(N)n1)c(C)n2C,–,–,–,–
Cn1cc(-c2ccc3cnc(Nc4ccc(-n5cnc(N6CCOCC6)n5)cc4)nc3c2)cn1,–,–,–,96
COc1cccc(C(=O)NCc2nnc(SCC(=O)N3N=C(c4cccs4)CC3c3ccc(C)cc3)n2-c2ccc(F)cc2)c1 (stereo not given),–,–,–,–
O=C(O)c1ccc(N/N=C/C2=C(N3CCOCC3)C(=C\c3ccccc3)/CC2)cc1,–,62,–,–
CC(=O)Nc1cccc(N=Cc2ccc3ccccc3c2)c1,–,–,–,–
Cc1ccc(C2C3=C(Nc4c2c(=O)[nH]c(=O)n4C)c2ccccc2C3=O)cc1 (stereo not given),–,–,–,–
Nn1cnnc1N/N=C/c1ccc(O)c(O)c1,–,88,–,–
Cn1cccc(C(=O)Nc2ccc(CN3CCN(c4ccccn4)CC3)cc2)c1=O,–,–,–,46
CC(C)C(=O)c1cc2c(cc1[N+](=O)[O-])OCCO2,–,–,–,–
N=C1C(c2nc3ccccc3s2)=C(O)CN1/N=C/C=O,–,–,–,–
CCN1CCN(CCN2C(=O)C3C(C(=O)Nc4ccc(Oc5ccccc5)cc4)C4C=CC3(O4)C2C(=O)NC2CCCCC2)CC1 (stereo not given),–,–,–,–
O=C(O)CCC(=O)Nc1ccccc1F,–,–,–,–
CCOC(=O)c1[nH]c(C)c(C(=O)c2ccc(C)cc2)c1C,–,–,–,33.8
SMILES,GPR151 ag,MITF inh,FBW7 act,TEAD-YAP inh
COc1cccc(C=Nc2cnn(C)c2C(N)=O)c1O,–,–,3.6,–
COc1cccc(OC)c1C(=O)Nc1ccccc1O,–,–,–,–
CC1CCN(c2ccc3nc4ccccc4c(=O)n3n2)CC1,–,–,–,75.7
CC(C)(C)NC(=O)CSc1nnnn1-c1cccc2ccccc12,–,–,–,–
CC(=O)N1CCN(CC(=O)Nc2ccc3c(c2)OC(F)(F)O3)CC1,–,–,–,–
COc1ccc(C2C=C(c3ccc(Cl)cc3)Nc3ncnn32)cc1OC (stereo not given),–,–,–,–
CC(C)(C)C(=O)Nc1nnc(C2CCCCC2)s1,–,–,–,–
Cc1ccc(C(=O)N/N=C/c2ccc(O)c(O)c2O)c(C)c1,–,57,–,–
CCSCCOC(=O)C1=C(C)NC2=C(C(=O)CCC2)C1c1ccc(Br)cc1 (stereo not given),–,–,2.0,–
Cc1ncc(CO)c(/C=N/NC(=O)c2cc(O)c(O)c(O)c2)c1O,–,98.6,–,–
COc1ccc(-c2cc3nccc(C4CCCNC4)n3n2)cc1OC (stereo not given),–,–,–,–
CCN(CC)C(=O)C1CCCN(c2nc(Nc3ccc(NC(C)=O)cc3)c3ncn(C(C)C)c3n2)C1 (stereo not given),–,–,–,46
COc1ccc(C(=O)Nc2ccc(C(=O)N3CCCCC3)cc2)cc1,–,–,–,–
Cc1cc(C=C2C(=O)N(C)C(=O)N(C)C2=O)c(C)n1-c1ccc(Cl)c(C(=O)O)c1,–,–,–,–
O=C(CCl)N1CCc2ccccc2C1,–,–,–,–
COc1ccc(C2=NN(C(=O)c3ccco3)C(O)(C(F)(F)F)C2)cc1 (stereo not given),–,–,–,41
COc1ccccc1NC(=O)C1CC(=O)OC1(C)C (stereo not given),–,–,–,–
Nc1ccc(NC2=C(N3CCCCC3)C(=O)c3ccccc3C2=O)cc1,–,–,–,–
Fc1ccccc1N1CCN(CC2CC3C=CC2C3)CC1 (stereo not given),–,–,–,–
CCc1c(C)sc2ncn(C3CCN(C(=O)Cc4ccsc4)CC3)c(=O)c12,–,–,–,45.3
CCCCOC(=O)C1=C(C)NC2=C(C(=O)CC(C)(C)C2)C1c1ccccc1OCC (stereo not given),–,–,–,–
Cc1ccc(N/C(N)=N/c2nc(C)cc(C)n2)cc1,–,–,–,–
CCOc1ccccc1N1CCN(C(=O)C2CCN(Cc3ccccc3O)CC2)CC1,–,62,–,–
COCc1oc2ccc(NS(=O)(=O)c3ccc(C)cc3)cc2c1C(=O)OC,–,–,–,55
CCOC(=O)c1c(NC(=O)/C=C/C(=O)O)sc2c1CCCCCC2,–,–,–,35.3
SMILES,GPR151 ag,MITF inh,FBW7 act,TEAD-YAP inh
COc1ccccc1N1CCN(c2ccc(-c3ccccc3)nn2)CC1,–,–,–,88
CCN(CC)C(=O)Cn1cnc2sc(C(=O)Nc3nc4ccccc4s3)c(C)c2c1=O,–,–,–,80.2
CS(=O)(=O)N1CCC(C(=O)Nc2ccc(N=Nc3ccccc3)cc2)CC1,–,–,–,–
O=C(Oc1ccc([N+](=O)[O-])c2cccnc12)c1ccccc1,–,82,–,57
C=CCNC(=S)N/N=C(\C)c1ccc2ccccc2c1,–,–,–,–
Cc1ccc(NC(=O)CC2SC(=NC3CCCCC3)NC2=O)c(C)c1 (stereo not given),–,–,–,–
COc1ccc(N(CC(=O)Nc2cccc(F)c2)S(C)(=O)=O)cc1OC,–,–,–,–
Cc1cc(/C=N/NC(N)=S)c(O)c(/C=N/NC(N)=S)c1,–,82.1,–,–
COC(=O)c1ccc2nc(-c3ccc(OC)cc3)c(Br)n2c1,–,–,–,–
NC(=O)NCC12CC3CC(CC(C3)C1)C2,–,–,–,–
CCN(CC)S(=O)(=O)c1cc(C(=O)Nc2cccc(O)c2)ccc1Cl,–,–,–,73
CCC(=O)NC(c1ccccc1Cl)c1cc([N+](=O)[O-])c2cccnc2c1O (stereo not given),–,71.9,–,–
Cc1nc2ccccn2c1-c1csc(Nc2ccc(N)cc2)n1,–,–,–,54
N#Cc1c(/N=C\c2ccc(O)cc2O)sc2c1CCCC2,–,–,–,–
CCC1CCCCN1S(=O)(=O)c1ccc(F)c(C(=O)Nc2cccc(C)c2C)c1 (stereo not given),–,–,–,–
NC(=O)c1nn(-c2ccccc2)nc1/C=C\C(=O)O,–,–,–,–

# Screening data (PubChem BioAssay)
